Records with an inconclusive call do not appear. Where a call stands in place of a potency, no number is given. Active and inactive are the calls of the source. Calls come from the whole dose curve; as a rule, active = well fitted activation curve with a large enough effect; inconclusive = small, poorly fitted or top-dose-only effect; inactive = no such curve, though single readings can be large or run the other way.
experiment: qHTS assay for re-activators of p53 using a Luc reporter: Hit Validation with no p53 Expressed; details: p53-null cells, luciferase reporter counter-screen; series mostly up to 46.1 µM
Method in brief: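 Counter-screen of primary hits in a cell line not transfected with p53, in Opti-MEM with 10% FBS; compounds at several concentrations (10 mM stock, 1:5; top 46.1 µM in well), 24 h at 37 deg C, 5% CO2. Luminescence read after 10 min with Amplite reagent.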
Potency is the fitted concentration of half-maximal effect.

SMILES | Potency
CC1(C)NC(=O)N(CC(=O)N2CCN(S(=O)(=O)c3ccccc3C(F)(F)F)CC2)C1=O | inactive
Cc1cccc(NC(=S)NC(=O)C2CC2)c1 | inactive
O=[N+]([O-])c1ccc(Cl)cc1Sc1nc2ccccc2o1 | inactive
O=C(/C=C/c1ccccc1)NC1CCSC1=O (centres undefined) | 16.4 µM (active)
O=C(CCCN1C(=O)/C(=C/c2ccco2)SC1=S)Nc1ccccc1 | inactive
O=C(NC1CCCCC1)c1ccc(-c2ccccc2F)o1 | inactive
Cc1ccc(CCc2nnc(SCC(=O)Nc3cccc(Cl)c3)n2-c2ccccc2)o1 | inactive
CN=c1scc(-c2cccs2)n1/N=C/c1ccc(O)c(O)c1O | inactive
O=C(Oc1c(Cl)cc(Cl)c2cccnc12)c1cccc([N+](=O)[O-])c1 | inactive
C/C(=N\OCC(=O)NC12CC3CC(CC(C3)C1)C2)c1cc2ccccc2o1 | inactive
COc1cc(NC(=O)CN2C(=O)COc3ccc(S(=O)(=O)N4CCCC4)cc32)cc(OC)c1 | inactive
Cc1cnc(C(=O)OCC(=O)Nc2ccc(OCc3ccccc3)cc2)cn1 | inactive
CN(C)c1ccc(N=Cc2nc(-c3ccccc3)oc2OC(=O)c2cccc(Cl)c2)cc1 | inactive
CC12CN(C(=O)c3cccc([N+](=O)[O-])c3)C3(C#N)CC1CCC23C (centres undefined) | inactive
COc1ccc2oc(C(=O)Nc3nnc(C)s3)c(C)c2c1 | inactive
COC(=O)c1nn(-c2ccc(-c3ccccc3)cc2)cc1O | inactive
Cc1csc(NC(=O)/C=C/c2ccc(C)o2)n1 | inactive
CC(=O)Nc1ccc(SCC(=O)c2cc(C)n(-c3ccccc3)c2C)cc1 | inactive
OCc1cc(Br)ccc1OCc1nc2ccccc2s1 | inactive
Cc1occc1C(=O)NN=C1C2CC3CC(C2)CC1C3 | inactive

SMILES | Potency
O=C(CCc1nc(-c2ccccc2)no1)N1CCCC1 | inactive
Cc1cc(C(=O)Cn2nnc3ccccc3c2=O)c(C)n1Cc1cccs1 | inactive
O=C(NCCOc1ccccc1F)c1cc(F)c(F)cc1Cl | inactive
Cc1ccc(C2C(C#N)=C(N)Oc3cc4c(cc32)OCO4)cc1 (centres undefined) | inactive
CCc1ccc(NC(=O)c2cnn3ccccc23)cc1 | inactive
CN(/N=C/c1ccc2c(c1)OCO2)c1ccccc1 | inactive
COc1ccc(N=C(N)SCc2ccccn2)cc1 | inactive
O=C(O)C1CC(=O)N(c2ccc(Br)cc2)C1 (centres undefined) | inactive
Cc1noc(C)c1C(=O)Nc1nc(-c2ccc(F)cc2)cs1 | inactive
O=C(NCCC1=CCCCC1)c1ccc([N+](=O)[O-])cc1 | inactive
CCc1nnc(NC(=O)C2Cc3ccccc3CN2S(=O)(=O)c2cccs2)s1 (centres undefined) | inactive
COC(=O)c1cn[nH]c1NC(=S)Nc1ccc(C)cc1Cl | inactive
O=C(Cn1cc(SCc2ccc(F)cc2)c2ccccc21)N1CCOCC1 | inactive
C=CCSC1=N/C(=C\c2cc(OCC)c(OC(C)=O)c([N+](=O)[O-])c2)C(=O)S1 | inactive
O=C(Nc1nc(-c2cccs2)cs1)c1ccc([N+](=O)[O-])o1 | inactive
Cc1ccc(S(=O)(=O)NCC(=O)N2CCc3ccccc3C2)cc1 | inactive
O=[N+]([O-])c1cccc(NC(=S)N2CCc3ccccc32)c1 | inactive
Cc1cc(C(=O)COC(=O)c2cccc(O)c2)c(C)n1C1CC1 | inactive
Cc1cccc(C(=O)OCC(=O)N2CCCCCC2)c1O | inactive

Source: PubChem BioAssay AID624331 (National Center for Advancing Translational Sciences (NCATS), 2012)
